High-throughput results as filed in PubChem BioAssay.
Hits are enriched below; roughly 5.2% of the tested compounds scored in any of these assays.
PLK1 PBD inh: blocks phosphopeptide binding to human PLK1 polo-box domain. P53350. Plk1 PBD binding of FITC phosphopeptide, fluorescence polarization. Potency, µM, for the others: max response, negative = inhibition, actives largely listed as inhibitors. 2.8% of 360,000 active; further: series mostly up to about 57 µM; nearly all actives have a fitted effect of over 65% in size
Sfp PPTase inh: blocks B. subtilis Sfp PPTase activity | 3.5% of 310,000 active | Biochemical Sfp PPTase activity, qHTS | Potency, µM, for the others: largest response in the series, negative = inhibition, most hits filed as inhibitors | Q9F4F7;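 further: the enzyme is Sfp with the accession as filed and its product quenches rhodamine fluorescence; 0% = enzyme reaction without inhibitor and -100% = no enzyme wells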
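Step 1, compound plus 15 nM Sfp-PPTase, 15 min, room temperature. Step 2, add rhodamine-CoA (5 uM) and BHQ-2-YbbR (12.5 uM). Step 3, read 525/598 nm fluorescence at 0 and 30 min.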
TrxR1 substrate: substrates of rat thioredoxin reductase 1; O89049; purified TrxR1 substrate turnover, NADPH consumption readout; 0.01% of 390,000 active; Potency, µM (series often up to 114 µM), without a hit: top-dose activity change, negative = substrate turnover; further: nearly all actives have a fitted effect of over 50% in size
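Rat TrxR1, dispensed at 90 nM, was prereduced with 400 uM NADPH (final) for 5 min at ~22 deg C, then incubated with compound 15 min before 400 uM selenite. A first-read NADPH fluorescence drop versus no-compound background flagged substrates.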
TrxR1 inh: inhibitors of rat thioredoxin reductase 1 | O89049 | recombinant rTrxR1, NADPH fluorescence consumption, selenite substrate | Potency, µM (doses to about 114 µM), for inactives: at the highest dose activity change, negative = inhibition, most hits filed as inhibitors | 1% of 390,000 active; further: nearly all actives have a fitted effect of over 65% in size
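Rat TrxR1 (90 nM in the dispensed reagent) was pre-reduced with 400 uM NADPH for 5 min at room temperature, then incubated with compound for 15 min. After 400 uM selenite was added, NADPH fluorescence (Ex 340/Em 450 nm) was followed for 8 min.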
VDR inh: inhibitors of human vitamin D receptor | Potency, µM, inactives show max response, negative = inhibition, usual class: inhibitors | 0.93% of 400,000 active | VDR-SRC2-3 peptide fluorescence polarization, 2 h
Target sequence (P11473 whole entry, looked up): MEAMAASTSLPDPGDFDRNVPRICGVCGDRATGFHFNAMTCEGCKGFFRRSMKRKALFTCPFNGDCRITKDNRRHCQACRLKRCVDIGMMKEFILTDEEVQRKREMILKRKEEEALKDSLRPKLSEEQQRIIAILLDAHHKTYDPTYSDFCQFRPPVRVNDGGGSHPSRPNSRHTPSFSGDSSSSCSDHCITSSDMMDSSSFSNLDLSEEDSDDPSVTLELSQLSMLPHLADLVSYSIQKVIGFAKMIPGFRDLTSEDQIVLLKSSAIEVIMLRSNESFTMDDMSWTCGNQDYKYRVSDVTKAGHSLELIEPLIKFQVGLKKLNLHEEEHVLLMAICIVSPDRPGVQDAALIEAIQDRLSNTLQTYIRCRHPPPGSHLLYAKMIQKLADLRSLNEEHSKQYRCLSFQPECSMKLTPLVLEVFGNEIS
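After 23 nl compound addition and a short centrifugation, plates sat for 2 hours at ambient temperature; polarization of fluorescence then indicated loss of VDR binding to peptide SRC2-3.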
mIDH1 inhibitor: human IDH1 R132H inhibition | Potency, µM (series often up to 76.6 µM), for the others: at the highest dose activity change, negative = inhibition, most hits filed as inhibitors | IDH1-R132H enzyme, NADPH consumption, diaphorase/resazurin fluorescence | 0.093% of 390,000 active; further: nearly all actives have a fitted effect of over 65% in size
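IDH1-R132H (0.5 ug/mL dispensed) in pH 7.5 Tris buffer was preincubated 30 min with compound, then given a substrate mix of 0.016 mM NADPH and 2 mM alpha-KG for 80 min at room temperature; remaining NADPH was read by diaphorase/resazurin fluorescence.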
The depositor's hits bear a star; ? = inconclusive; . = no result given; ! = not active in a repeat; [ ] = remark or other dose. The call rests on the fitted dose curve; in most records, active means well fitted curve in the direction sought with a large enough effect; inconclusive means small, poorly fitted or top-dose-only effect, or another doubt; inactive means no such curve, though single readings can be large; an effect the other way counts as inactive or inconclusive. Unless noted, on the % scale 0 is the no-effect control and ±100 the full control effect; potency means the concentration at half of the fitted maximal effect.

SMILES	PLK1 PBD inh	Sfp PPTase inh	TrxR1 substrate	TrxR1 inh	VDR inh	mIDH1 inhibitor
CC(=O)N1[C@H](Cc2ccccc2)C=C[C@]1(C)C(=O)NCc1ccc(C)o1	-17%	45µM*!	11%	?	-13%	5%
CCCCN(C(=O)CN1CC(C)OC(C)C1)c1c(N)n(CC(C)C)c(=O)[nH]c1=O (stereo not drawn)	-8%	-1%	-8%	6%[57.1 µM]	-17%	1%
CCn1c(SC(=O)NC2CCCCC2)nnc1-c1cccs1	2.7µM*	-7%	28%	-80%[57.1 µM]	9%	1%
CC(C)CCn1c(O)c(N=NC(=O)Cn2ccc(C(F)(F)F)n2)c2ccccc21	24µM*	20%	0%[57.1 µM]	0%[57.1 µM]	79µM*	2%
CC(=O)C1=C(O)C(=O)N(CCCO)C1c1ccccc1 (stereo not drawn)	-3%	71µM*	2%	-4%	-1%	6%
Cc1nc(-c2ccc(O)c(O)c2)cs1	?	56µM*	5%	4%	-10%	4%
O=C(Nc1ccc(Cl)cc1)Nc1ccccc1CC[N+](=O)[O-]	3.4µM*	-3%	6%[57.1 µM]	3%[57.1 µM]	?	1%
Cc1ccc(S(=O)(=O)c2nc(C)oc2N2CCOCC2)cc1	21µM*	11%	14%	?	-17%	-1%
CCN(CC)C(=O)c1cccc(NC(=O)c2cc(C3CC3)nc3c2cnn3C(C)C)c1	4%	.	1%	17%	-20%	5%
COc1cc(C(=O)O[C@H]2C/C(C)=C/CC/C(C)=C/[C@@H](O)C2C(C)C)ccc1O (stereo partly drawn)	.	33%	.	.	0%	.
O=C(O)CCCN1C(=O)/C(=C/c2ccc(-c3nc4ccccc4s3)o2)SC1=S	?	40µM*	-11%	-26%	-11%	-5%
Cc1ccc(C)c(CN2CCC(CNC(=O)Nc3ccc(F)c(Cl)c3)CC2)c1	-6%	7%	3%[57.1 µM]	6%[57.1 µM]	2%	-1%
Cc1ccc(N2C(=O)c3oc4cc(C)c(C)cc4c(=O)c3C2c2cccc(O)c2)nc1 (stereo not drawn)	.	.	1%	4%	4%	-25%
COC(=O)Nc1ccc(S(=O)(=O)N2CCC(C(=O)N3CCC(C)CC3)CC2)cc1	9.5µM*	1%	-3%	6%[57.1 µM]	?	-8%
Cc1nc2c(-c3ccc(F)cc3)c(C)nn2c(C)c1CCC(=O)NC(C)CCc1ccco1 (stereo not drawn)	-15%	-6%	-6%	79µM*	-30%	?
O=C(NCc1ccccn1)c1nc(-c2cccs2)no1	27µM*	6%	2%	14%	-9%	15%
CCOC(=O)c1cc(-c2ccccc2)sc1NC(=O)c1ccc(OC)c(OC)c1	4.7µM*	32µM*	12%[57.1 µM]	-21%[57.1 µM]	79µM*	3%
CC(=O)C1=C(O)C(=O)N(c2ccccn2)C1c1ccccc1[N+](=O)[O-] (stereo not drawn)	3.4µM*	-22%	-13%	-7%	?	7%
O=C(Nc1ccccc1F)C1CCCN(S(=O)(=O)c2ccccc2)C1 (stereo not drawn)	3.4µM*	-5%	5%	22%[57.1 µM]	?	-6%
CCCCCCC1CCC(C(=O)NC(C(=O)O)C(C)C)CC1 (stereo not drawn)	.	.	-4%	17%[2.29 µM]	-22%	-10%
COc1ccc(C(C)=O)cc1COC(=O)c1ccc(S(=O)(=O)N(C)C)cc1	-24%	-2%	5%	45µM*	-8%	4%
CCCN1CC=C2C(C#N)=C(N)C(C#N)(C#N)C(c3cccc(OC)c3OC)C2C1 (stereo not drawn)	?	20%	14%	-24%	-27%	-14%
Cc1cc2oc(=O)cc(-c3ccccc3)c2c(C)c1-c1ccoc1	.	-30%	.	.	?	.
Nc1ncnc(N)c1NC(=O)c1ccc(OCc2ccccc2)cc1	2%	.	.	.	.	0%
CN(C)S(=O)(=O)c1cc(NC(=O)c2cc(=O)[nH]c3ccccc23)ccc1Cl	.	-3%	.	.	.	.
CCc1sc(/C=C(/C#N)C(N)=S)cc1[N+](=O)[O-]	5.3µM*	2.8µM*	-2%	?	?	-15%
CC(C)c1ccccc1NC(=O)CCCC(=O)O	1%	6%	-1%	3%	-3%	4%
